Assay results reported in PubChem BioAssay (NCATS).
“And” between values parts separate entries of the source, which are not always exact repeats. Equal values may be shown once. Results filed as inconclusive are left out. The source made the active and inactive calls. Calls come from the whole dose curve; as a rule, active = well fitted curve in the direction sought with a large enough effect; inconclusive = small, poorly fitted or top-dose-only effect, or another doubt; inactive = no such curve, though single readings can be large or run the other way.

test: qHTS Assay for Identifying Gametocytocidal Compounds (AID 743244);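 note: actives lower the fluorescent signal which means gametocytes are killed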; settings: P. falciparum 3D7 stage III-V gametocytes, alamarBlue, 72 h; max response: active compounds read low
How it was run: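 3D7 gametocytes, stages III–V, 20,000/well; cpd 72 h, 37 °C/5% CO2; + alamarBlue 24 h; fluor. Ex 525/Em 598.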
% is set by controls: 0 for no effect and ±100 for the full control effect.

| SMILES | max response |
| --- | --- |
| CN(N=O)C(=O)N[C@@H]1[C@@H](O)[C@H](O)[C@@H](CO)O[C@@H]1O | 5.26% (inactive) |
| Cn1cc[nH]c1=S | -4.61% (inactive) |
| C[C@H]1O[C@@H](n2cc(F)c(=O)[nH]c2=O)[C@H](O)[C@@H]1O | 0.485% (inactive) |
| CC1(C)CO[C@@H](CC(=O)O)CN1 | 28.1% (inactive) |
| CCCCCCCCCCCCCCCCCCOCC(O)CO (centres undefined) | 1.98% (inactive) |
| CC(COc1ccccc1)NC(C)C(O)c1ccc(O)cc1 (centres undefined) | 25.2% (inactive) |
| O=C(O)c1ccccc1O | 6.2% (inactive) and -5.06% (inactive) |
| COc1cc(C(=O)N2CCOCC2)cc(OC)c1OC | -5.92% (inactive) and 13.8% (inactive) |
| OCC(O)CN1CCN(c2ccccc2)CC1 (centres undefined) | -0.192% (inactive) |
| O=C(O)Cc1sc(-c2ccccc2)nc1-c1ccc(Cl)cc1 | -5.46% (inactive) and 46.6% (inactive) and 14.6% (inactive) |
| CCC(=O)c1ccc(O)cc1 | -0.113% (inactive) |
| CC[C@@]1(c2ccccc2)NC(=O)N(C)C1=O | 7.9% (inactive) |
| CN1CCC[C@@H]1Cc1c[nH]c2ccc(CCS(=O)(=O)c3ccccc3)cc12 | -0.49% (inactive) |
| CC(C)(C)NCC(O)COc1ccc(NC(=O)NC2CCCCC2)cc1 (centres undefined) | 11.9% (inactive) |
| CCOC(CN1CCN(CC(C)C(=O)c2ccccc2)CC1)c1ccccc1 (centres undefined) | 18.2% (inactive) |
| CN(C)CCCO[C@@H]1[C@H]2OC(C)(C)O[C@H]2O[C@@H]1C(O)CO (some centres undefined) | -6.36% (inactive) |
| O=C1NC(=O)[C@@]2(CCOc3ccc(F)cc32)N1 | -2.96% (inactive) |
| Cc1ncc([N+](=O)[O-])n1CC(O)CCl (centres undefined) | 22.3% (inactive) |
| Cc1ccc(C(C)C)cc2c(C)ccc1-2 | 3.45% (inactive) |
| NCC(=O)CCC(=O)O | 0.855% (inactive) |

| SMILES | max response |
| --- | --- |
| CC1(C)S[C@@H]2[C@H](NC(=O)Cc3ccccc3)C(=O)N2[C@H]1C(=O)O (tested in a mixture with another compound) | -2.5% (inactive) |
| Cc1cc2c(cc1S(N)(=O)=O)S(=O)(=O)CCC2 | 20.4% (inactive) |
| COc1ccc2[nH]c(S(=O)Cc3ncc(C)c(OC)c3C)nc2n1 (centres undefined) | -2.18% (inactive) |
| CCOc1nc2cccc(C(=O)O)c2n1Cc1ccc(-c2ccccc2-c2nn[nH]n2)cc1 | 5.7% (inactive) |
| O=c1cc[nH]c(=S)[nH]1 | 12.7% (inactive) |
| CCCCC/C(C=O)=C\c1ccccc1 | 8.31% (inactive) |
| COc1ccc2c(c1)C(=O)N(CCc1ccc(S(=O)(=O)NC(=O)NC3CCCCC3)cc1)C(=O)C2(C)C | 22.2% (inactive) |
| CC(=O)Oc1c(C)c(C)c2c(c1C)CC[C@@](C)(CCC[C@H](C)CCC[C@H](C)CCCC(C)C)O2 | -2.38% (inactive) and 13.2% (inactive) and -6.36% (inactive) |
| C[C@@H]1CCN(C(=O)[C@H](CCCN=C(N)N)NS(=O)(=O)c2cccc3c2NC[C@H](C)C3)[C@@H](C(=O)O)C1 | -0.0233% (inactive) |
| c1ccc(CN(CC2=NCCN2)c2ccccc2)cc1 | -10.1% (inactive) |
| O=C(O)[C@@H]1CSCN1 | -11.5% (inactive) |
| CC(=O)c1ccc2c(c1)N(CCCN(C)C)c1ccccc1S2 | -10.5% (inactive) |
| Cc1cccc(C)c1NC(=O)CN(CC(=O)O)CC(=O)O | -6.34% (inactive) |
| O=C(CCCN1CCN(c2ccccn2)CC1)c1ccc(F)cc1 | 11.2% (inactive) |
| O=c1cc[nH]c(=O)[nH]1 | 17% (inactive) |
| CCn1cc(C(=O)O)c(=O)c2cnc(N3CCNCC3)nc21 | 12.2% (inactive) |
| CN(C)CCN(Cc1ccccc1)c1ccccn1 | -8.07% (inactive) |
| C[C@H](N)[C@H](O)c1cccc(O)c1 | 5.58% (inactive) |
| Cn1c(=O)c2c(ncn2CC2OCCO2)n(C)c1=O | 2.6% (inactive) |
